# Measurements: PubChem BioAssay (Tox21)
# Several values for one entry are separate records, joined by “and”; a condition that tells them apart may be missing. Equal entries are not always repeated. Records with an inconclusive call do not appear. Where a call stands in place of a potency, no number is given. Some compounds were tested as several samples or in several runs, with calls that do not always agree. Activity calls are given as the source filed them. Unless noted, calls come from the whole dose curve; as a rule, active = well fitted curve in the direction sought with a large enough effect in the repeat runs; inconclusive = weak or mixed curves; inactive = no such curve, though single readings can be large; an effect the other way counts as inactive or inconclusive.
# Tests used:
# [1] = Human pregnane X receptor (PXR) small molecule agonists, qHTS cell viability counter screen (AID 1346977); note: nearly all actives have a fitted effect of over 50% in size; note: potency is the fitted concentration of half-maximal effect
# How it was run: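 Cytotoxicity counter screen run in the same wells as the PXR luciferase assay, using PXR-Luc HepG2 cells in charcoal-stripped serum medium. Viability: CellTiter-Fluor fluorescence after 24hr compound treatment.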
# [2] = Caspase-3/7 induction in HepG2 cells by small molecules, qHTS assay (AID 1346978); note: nearly all actives have a fitted effect of over 15% in size; note: potency is the fitted concentration of half-maximal effect
# How it was run: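 Caspase-3/7 induction was measured by Caspase-Glo 3/7 luminescence (30 min, room temperature) after a 17 hr compound exposure of wild-type HepG2 cells seeded at 2,000 per well and pre-incubated 5 hr.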
# [3] = Caspase-3/7 induction in CHO-K1 cells by small molecules, qHTS cell viability counter screen (AID 1346979); note: nearly all actives have a fitted effect of over 35% in size; note: potency is the fitted concentration of half-maximal effect
# How it was run: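 Cytotoxicity counter screen run in parallel with the caspase-3/7 assay: CHO-K1 cells, 16hr compound treatment at 37C, then CellTiter-Fluor for 1hr before fluorescence reading.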
# [4] = Caspase-3/7 induction in CHO-K1 cells by small molecules, qHTS assay (AID 1346980); note: nearly all actives have a fitted effect of over 15% in size
# How it was run: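 Luminescent Caspase-Glo 3/7 read (30min, room temperature) quantified apoptosis induction. Cells were wild-type CHO-K1, treated with compound for 17hr at 37 C and 5% CO2.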
# [5] = Caspase-3/7 induction in HepG2 cells by small molecules, qHTS cell viability counter screen (AID 1346981); note: nearly all actives have a fitted effect of over 30% in size; note: potency is the fitted concentration of half-maximal effect; for activity change, negative = cytotoxicity: series mostly up to about 92 µM
# How it was run: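 In this quantitative HTS counter screen, compounds delivered in DMSO were left on unmodified HepG2 cells for 16 hr at 37 C. Viability was then determined fluorometrically with CellTiter-Fluor, in parallel with caspase-3/7 induction in the same wells.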
# [6] = molecular target: Nuclear receptor subfamily 1 group I member 2 (Homo sapiens) (UniProt O75469); assay: Human pregnane X receptor (PXR) small molecule agonists, qHTS assay (AID 1346982); note: nearly all actives have a fitted effect of over 35% in size; note: potency is the fitted concentration of half-maximal effect
# How it was run: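 Reporter HepG2 cells expressing PXR-Luc are cultured in charcoal-stripped FBS (5%), treated with compounds for 24 hr at 37 C, and assayed by ONE-Glo luminescence after 30 min at room temperature.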
# [7] = molecular target: Acetylcholinesterase (Homo sapiens) (UniProt P22303); assay: Acetylcholinesterase (AChE) small molecule antagonists: colormetric cell-based qHTS assay (AID 1347395; calls by dose curve; note: nearly all actives have a fitted effect of over 30% in size; note: potency is the fitted concentration of half-maximal effect)
# How it was run: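 Cells (SH-SY5Y, 2,000 per well) are seeded and left overnight at 37 C. Compound is added for 30 min, then DTNB and acetylthiocholine for a further 90 min at 37 C before absorbance-based thiocholine detection.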
# [8] = molecular target: Nuclear receptor subfamily 1 group I member 2 (Rattus norvegicus) (UniProt Q9R1A7); assay: Rat pregnane X receptor (rPXR) activation by small molecules, qHTS assay (AID 1346983); details: rPXR luciferase reporter cells, One-Glo luminescence, 24 h; max activation: stronger effect = higher value; note: nearly all actives have a fitted effect of over 20% in size
# How it was run: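 Luminescent readout (One-Glo luciferase, 30 min room temperature) followed 24 hr compound treatment at 37 C of rPXR cells plated 2,000 per well and preincubated 5hr; qHTS format with compounds delivered in DMSO.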
# [9] = molecular target: Nuclear receptor subfamily 1 group I member 2 (Homo sapiens) (UniProt O75469); assay: CYP3A4 induction through human pregnane X receptor (PXR) by small molecules, qHTS assay (AID 1346984); note: nearly all actives have a fitted effect of over 40% in size
# How it was run: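 Induction measured in HepG2-based DPX-2 cells co-expressing human PXR and a CYP3A4 promoter-driven luciferase. After a 24-hour compound exposure, cells received CYP3A4 luciferin substrate at 3uM final for 3 hours, and light output was then recorded.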
# [10] = molecular target: Nuclear receptor subfamily 1 group I member 2 (Homo sapiens) (UniProt O75469); assay: Human pregnane X receptor (PXR) activation by small molecules, qHTS assay (AID 1346985); note: nearly all actives have a fitted effect of over 40% in size
# How it was run: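 DPX-2 cells (HepG2 co-transfected with a PXR response element and a CYP3A4-promoter luciferase construct) were seeded at 2,000 per well, rested 5 hr at 37C, then exposed to DMSO-dissolved compounds for 24 hr. Activation was read as luciferase luminescence.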
# Sequence of Nuclear receptor subfamily 1 group I member 2 (Homo sapiens) (O75469 whole entry, looked up): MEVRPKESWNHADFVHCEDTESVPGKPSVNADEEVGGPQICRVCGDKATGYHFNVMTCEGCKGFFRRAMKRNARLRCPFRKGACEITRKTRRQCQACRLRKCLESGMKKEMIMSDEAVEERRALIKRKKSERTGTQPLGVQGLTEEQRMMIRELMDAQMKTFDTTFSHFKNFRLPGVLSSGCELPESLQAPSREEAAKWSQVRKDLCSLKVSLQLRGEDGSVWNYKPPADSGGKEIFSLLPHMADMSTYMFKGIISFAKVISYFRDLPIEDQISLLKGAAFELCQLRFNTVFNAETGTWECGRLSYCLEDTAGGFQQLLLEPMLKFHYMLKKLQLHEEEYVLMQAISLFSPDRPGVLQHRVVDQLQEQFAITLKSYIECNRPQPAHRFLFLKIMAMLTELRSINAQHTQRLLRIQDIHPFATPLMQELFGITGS
# Sequence of Acetylcholinesterase (Homo sapiens) (P22303 whole entry, looked up): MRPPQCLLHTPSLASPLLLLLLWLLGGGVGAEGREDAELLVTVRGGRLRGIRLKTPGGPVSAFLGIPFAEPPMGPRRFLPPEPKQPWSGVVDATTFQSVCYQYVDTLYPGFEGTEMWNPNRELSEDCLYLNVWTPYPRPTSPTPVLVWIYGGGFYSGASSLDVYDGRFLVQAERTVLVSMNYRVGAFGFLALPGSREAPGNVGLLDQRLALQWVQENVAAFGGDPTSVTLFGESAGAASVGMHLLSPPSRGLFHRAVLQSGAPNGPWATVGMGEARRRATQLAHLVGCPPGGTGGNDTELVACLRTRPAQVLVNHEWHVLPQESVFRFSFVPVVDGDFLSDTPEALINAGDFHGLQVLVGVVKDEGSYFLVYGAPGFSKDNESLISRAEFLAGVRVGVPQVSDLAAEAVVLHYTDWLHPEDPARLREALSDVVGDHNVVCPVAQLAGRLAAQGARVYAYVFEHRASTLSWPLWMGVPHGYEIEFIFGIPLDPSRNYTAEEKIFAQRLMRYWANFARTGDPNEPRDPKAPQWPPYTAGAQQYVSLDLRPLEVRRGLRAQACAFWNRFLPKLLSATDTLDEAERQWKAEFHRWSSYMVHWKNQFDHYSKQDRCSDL
# Sequence of Nuclear receptor subfamily 1 group I member 2 (Rattus norvegicus) (Q9R1A7 whole entry, looked up): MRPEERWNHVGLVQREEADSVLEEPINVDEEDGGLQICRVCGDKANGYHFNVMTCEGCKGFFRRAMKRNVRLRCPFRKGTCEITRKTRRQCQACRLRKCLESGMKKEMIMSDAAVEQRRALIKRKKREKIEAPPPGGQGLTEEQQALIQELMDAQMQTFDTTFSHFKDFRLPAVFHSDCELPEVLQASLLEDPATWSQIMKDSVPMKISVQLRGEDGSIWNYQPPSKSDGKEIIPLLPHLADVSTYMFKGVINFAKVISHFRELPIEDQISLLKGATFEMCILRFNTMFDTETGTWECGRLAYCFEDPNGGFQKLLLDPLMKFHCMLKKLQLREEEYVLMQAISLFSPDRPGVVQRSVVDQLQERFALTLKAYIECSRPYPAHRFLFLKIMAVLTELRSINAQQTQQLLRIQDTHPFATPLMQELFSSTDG
smiles,measurement,setting,value
O.O.O.O.O.O.O=S(=O)([O-])[O-].[Ni+2],Potency,[1],inactive
same,Potency,[2],inactive
same,Potency,[3],inactive
same,Potency,[4],inactive
same,Potency,[5],inactive
Nc1nc(N)nc(Cl)n1,Potency,[1],inactive
same,Potency,[2],inactive
same,Potency,[3],inactive
same,Potency,[4],inactive
same,Potency,[5],inactive
same,Potency,[6],inactive
same,Potency,[7],inactive
Cc1cnc2c(C(=O)O)c(Cl)ccc2c1,Potency,[1],inactive
same,Potency,[2],inactive
same,Potency,[3],inactive
same,Potency,[4],inactive
same,Potency,[5],inactive
same,Potency,[6],inactive
same,Potency,[7],inactive
CN=C=O,Potency,[1],inactive
same,Potency,[2],inactive
same,Potency,[3],inactive
same,Potency,[4],inactive
same,Potency,[5],inactive
same,Potency,[6],inactive
same,Potency,[7],inactive
CC(O)C(=O)[O][Hg][c]1ccccc1 (stereo unspecified),Potency,[1],1.93 µM (active)
same,Potency,[2],inactive
same,Potency,[3],1.09 µM (active)
same,Potency,[4],inactive
same,Potency,[5],4.86 µM (active)
same,Potency,[6],inactive
same,Potency,[7],inactive
CCC(C)Br (stereo unspecified),Potency,[1],inactive
same,Potency,[2],inactive
same,Potency,[3],inactive
same,Potency,[4],inactive
same,Potency,[5],inactive
same,Potency,[6],inactive
same,Potency,[7],inactive
CC(=O)[O-].CC(=O)[O-].CC(=O)[O-].[Sb+3],"activity change, negative = cytotoxicity",[1],2.16% [at 3.27 µM] (inactive)
same,caspase activation,[2],1.01% [at 3.27 µM] (inactive)
same,"activity change, negative = cytotoxicity",[3],4.75% [at 3.27 µM] (inactive)
same,caspase-3/7 activation,[4],-0.0038% [at 3.27 µM] (inactive)
[Cl-].[Cl-].[Cl-].[Yb+3],Potency,[1],inactive
same,Potency,[2],inactive
same,Potency,[3],inactive
same,Potency,[4],inactive
same,Potency,[5],inactive
BrCC(Br)(Br)Br,Potency,[1],inactive
same,Potency,[2],inactive
same,Potency,[3],inactive
same,Potency,[4],inactive
same,Potency,[5],inactive
same,Potency,[6],inactive
same,Potency,[7],inactive
CC(C)C(Br)C(=O)NC(N)=O (stereo unspecified),Potency,[1],inactive
same,Potency,[2],inactive
same,Potency,[3],inactive
same,Potency,[4],inactive
same,Potency,[5],inactive
same,Potency,[6],inactive
same,max activation,[8],-0.856% (inactive)
same,Potency,[9],inactive
same,Potency,[10],inactive
same,Potency,[7],inactive
CN(C)C(=S)SSC(=S)N(C)C,Potency,[1],447 nM (active) and 486 nM (active) and 422 nM (active)
same,Potency,[2],851 nM (active) and 864 nM (active) and 668 nM (active)
same,Potency,[3],240 nM (active) and 344 nM (active) and 298 nM (active)
same,Potency,[4],inactive
same,Potency,[5],26.9 µM (active) and 19.3 µM (active) and 15 µM (active)
same,Potency,[6],inactive
same,max activation,[8],-13.9% (inactive)
same,Potency,[9],inactive
same,Potency,[7],78.5 µM (active) and inactive
Cc1ccn2nc(S(=O)(=O)Nc3c(F)cccc3F)nc2n1,Potency,[1],inactive
same,Potency,[2],inactive
same,Potency,[3],inactive
same,Potency,[4],inactive
same,Potency,[5],inactive
same,Potency,[6],inactive
same,Potency,[7],inactive
[Cl][Hg][c]1ccccc1,Potency,[1],1.54 µM (active)
same,Potency,[2],inactive
same,Potency,[3],0.486 µM (active)
same,Potency,[4],inactive
same,Potency,[5],12.2 µM (active)
same,Potency,[6],inactive
same,Potency,[7],inactive
CNC(=O)/C=C(\C)OP(=O)(OC)OC,Potency,[1],inactive
same,Potency,[2],inactive
same,Potency,[3],inactive
same,Potency,[4],inactive
same,Potency,[5],inactive
same,Potency,[6],inactive
same,Potency,[7],39.9 µM (active)
CCCCn1cc[n+](C)c1 (tested in a mixture with another compound),Potency,[1],inactive
same,Potency,[2],inactive
same,Potency,[3],inactive
same,Potency,[4],inactive
CC(=O)[O-].CC(=O)[O-].[Co+2],Potency,[1],inactive
same,Potency,[2],inactive
same,Potency,[3],inactive
same,Potency,[4],inactive
same,Potency,[5],inactive
Cc1cc2c3c(c1)C(c1ccccc1)=N[C@@H](NC(=O)c1ccncc1)C(=O)N3CC2,Potency,[1],inactive
same,Potency,[2],inactive
same,Potency,[3],inactive
same,Potency,[4],inactive
same,Potency,[5],inactive
same,Potency,[6],13.7 µM (active)
same,Potency,[7],inactive
COC(=O)/C=C(\C)OP(=O)(OC)OC,Potency,[1],inactive
same,Potency,[2],inactive
same,Potency,[3],inactive
same,Potency,[4],inactive
same,Potency,[5],inactive
same,Potency,[6],inactive
same,Potency,[7],2.24 µM (active)
CCCCCCCCCCCCCCn1cc[n+](C)c1,Potency,[1],12.2 µM (active) and 27 µM (active)
same,Potency,[2],43.4 µM (active) and inactive
same,Potency,[3],4.34 µM (active) and 8.54 µM (active) and 61.1 µM (active)
same,Potency,[4],inactive
same,Potency,[5],61.3 µM (active) and 67.8 µM (active) and 54.4 µM (active)
same,Potency,[6],3.86 µM (active) and 4.28 µM (active) and 21.7 µM (active)
same,Potency,[7],63.4 µM (active) and 70.2 µM (active) and inactive
CN1[C@@H]2CC[C@H]1CC(O)C2 (stereo partly specified),Potency,[1],inactive
same,Potency,[2],inactive
same,Potency,[3],inactive
same,Potency,[4],inactive
same,Potency,[5],inactive
same,Potency,[6],inactive
same,Potency,[7],inactive
N#Cc1sc2c(=O)c3ccccc3c(=O)c=2sc1C#N,Potency,[1],9.69 µM (active)
same,Potency,[2],inactive
same,Potency,[3],21.7 µM (active)
same,Potency,[4],inactive
same,Potency,[5],21.7 µM (active)
same,Potency,[6],2.73 µM (active)
same,Potency,[7],44.8 µM (active)
Oc1ccc(Cl)c(Cl)c1,Potency,[1],inactive
same,Potency,[2],inactive
same,Potency,[3],67.5 µM (active)
same,Potency,[4],inactive
same,Potency,[5],inactive
same,Potency,[6],60.2 µM (active)
same,Potency,[7],inactive
Cc1cccc(Cc2cnc[nH]2)c1C,Potency,[1],inactive
same,Potency,[2],inactive
same,Potency,[3],inactive
same,Potency,[4],inactive
same,Potency,[5],inactive
same,Potency,[6],inactive
same,Potency,[7],inactive
Oc1cccc(Cl)c1Cl,Potency,[1],inactive
same,Potency,[2],inactive
same,Potency,[3],inactive
same,Potency,[4],inactive
same,Potency,[5],inactive
same,Potency,[6],inactive
same,Potency,[7],inactive
